HT1080NT lethal – qHTS for induction of synthetic lethality in tumor cells producing 2HG: qHTS for the HT-1080-NT fibrosarcoma cell line; HT-1080-NT fibrosarcoma viability, CellTiter-Glo ATP luminescence, 48 h; Potency, µM (doses to about 46.1 µM), for the others: top-dose activity, negative = less viability, usual class: cytotoxic; 360,000 tested, 1.6% active; AID 686970, 2013;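 also: NT is the 2HG producing partner of a matched IDH1 knockdown line; potency is read from the fitted curve at half-maximal effect; 0% = DMSO-treated cells and -100% = media-only wells without cells; nearly all actives have a fitted effect of over 55% in size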
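Viability by CellTiter-Glo luminescence after 48 h compound exposure at 37C of HT-1080-NT cells (750/well, RPMI, 5% FBS). % activity scaled between DMSO wells and medium-only wells, then curve-fitted and categorized by curve class.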
TDP1 cell noCPT – qHTS for Inhibitors of human tyrosyl-DNA phosphodiesterase 1 (TDP1): qHTS in cells in absence of CPT. DT40 Tdp1-/- hTDP1 cells, no CPT, ATP luminescence, 48 h. 420,000 tested, 15% active. Potency, µM (series often up to 46.2 µM), inactives show at the highest dose activity change, negative = growth inhibition, most hits filed as inhibitors; also: potency is read from the fitted curve at half-maximal effect; nearly all actives have a fitted effect of over 55% in size
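Chicken DT40 Tdp1-/- cells stably complemented with human TDP1 were seeded at 400 cells/well with DMSO in place of 20 nM camptothecin. After compound pinning, cells grew at least 48 hr at 37 °C; viability read by CellTiter-Glo luminescence.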
IL1B secr inh – qHTS for Inhibitors of Inflammasome Signaling: IL-1-beta AlphaLISA Primary Screen | THP-1 LPS/ATP IL-1B secretion, AlphaLISA, 16 h; active compounds read low | activity change, % at 57.5 µM | 360,000 tested, 4.7% active | AID 743279, 2014; in the data active = activity change below about -50%; inconclusive = mostly about -30% to -49%
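THP-1 cells pretreated 1 hr with compounds (up to 57.5 uM final), then stimulated with LPS (250 ng/mL final) plus ATP (1.25 mM final); secreted IL-1B measured by AlphaLISA after 16 hr, decreased signal indicating inhibition.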
HT1080 IDH1KD tx – qHTS for induction of synthetic lethality in tumor cells producing 2HG: qHTS for the HT-1080-IDH1KD cell line; HT-1080 IDH1 knockdown viability, ATP luminescence, 48 h; Potency, µM (series often up to 46.1 µM), for the others: at the highest dose activity, negative = toxicity, hits mostly cytotoxic; 360,000 tested, 2% active; AID 686971, 2013;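 also: potency is read from the fitted curve at half-maximal effect; 0% = DMSO wells and -100% = cell-free medium wells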
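HT-1080-IDH1KD cells (IDH1 knocked down), 750/well in RPMI with 5% FBS, treated with compound 48 h at 37 degrees C. Viability by CellTiter-Glo luminescence, normalised to DMSO and no-cell wells; concentration-response curves classed.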
DT40 TDP1 CPT – qHTS for Inhibitors of human tyrosyl-DNA phosphodiesterase 1 (TDP1): qHTS in cells in presence of CPT. chicken DT40 Tdp1-/-;hTDP1 cells + 20 nM CPT, ATP luminescence, 48 h. Potency, µM (highest dose often 46.2 µM), for the others: top-dose activity change, negative = growth inhibition, most hits filed as inhibitors. 420,000 tested, 12% active; also: potency is read from the fitted curve at half-maximal effect; nearly all actives have a fitted effect of over 55% in size
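Chicken DT40 Tdp1-/- cells stably complemented with human TDP1 were seeded at 400 cells/well in medium containing 20 nM camptothecin, exposed to pin-transferred compounds, and grown at 37 °C for at least 48 hr. Viability was read as ATP luminescence.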
The depositor's hits bear a star; ? = inconclusive; . = not tested or not shown; ! = not active in a repeat; [ ] = remark or other dose. A selection: hits, their analogues and other compounds. The true share with any hit is near 19%. Unless noted, calls follow the shape of the dose curve; as a rule, active = well fitted curve in the direction sought with a large enough effect; inconclusive = small, poorly fitted or top-dose-only effect, or another doubt; inactive = no such curve, though single readings can be large; an effect the other way counts as inactive or inconclusive. Unless noted, % is scaled to controls: 0 for no effect and ±100 for the full control effect.

SMILES	HT1080NT lethal	TDP1 cell noCPT	IL1B secr inh	HT1080 IDH1KD tx	DT40 TDP1 CPT
COc1ccc([C@H]2CC(=O)C=C(c3ccc(OC(F)(F)F)cc3)C2)cc1	0%	?	-17	4%	?
Cc1ccc(NS(=O)(=O)c2ccc(-n3cccn3)cc2)c(C)c1	2%	?	1	-17%	18µM*
O=C(COc1ccc2oc3c(c2c1)CCCC3)Nc1ccc(Br)cc1	.	?	.	.	15µM*
COCCCNC(=O)c1[nH]c2cc(OC)ccc2c1Sc1ccc(C)cc1	.	-9%	.	.	-17%
CCN1CCCC(CO)(Cc2ccccc2)C1 (configuration not stated)	-11%	-7%	5	4%	5%
Cc1ccc(NC(=O)COc2ccccc2)cc1S(=O)(=O)N1CCCCCC1	1%	29µM*	-20	-11%	?
COc1cc(NC(=O)CCc2c(C)nn(-c3ccc(N4CCCCC4)nn3)c2C)cc(OC)c1OC	.	?	.	.	21µM*
O=C(CCNS(=O)(=O)c1ccc2c(c1)CCN2C(=O)C1CC1)N1CCN(c2cccc(C(F)(F)F)c2)CC1	.	1.6µM*	.	.	2.1µM*
CCOc1ccc(/C=N/NC(=O)C2CCCC2)c(OCC)c1	?	13%	22	3%	-24%
COc1ccccc1CCC(=O)Nc1ncc(C)s1	-15%	?	0	-2%	10µM*
CCOc1ccc(-n2ccnc(SCC(=O)NCc3cccc(OC)c3)c2=O)cc1	-7%	23µM*	-11	-7%	18µM*
CCCc1cc(=O)oc2cc(C)cc(OCC(=O)NCCN3CCOCC3)c12	-11%	9%	-19	1%	-17%
CC(=O)Nc1ccc2nc(SCc3ccccc3)sc2c1	.	?	.	.	-27%
O=S(=O)(c1ccccc1)N1CCN(Cc2cc3c(cc2Br)OCCO3)CC1	0%	?	-7	10%	?
CCCc1ccc2oc(C(=O)N3CCN(c4cnccn4)CC3)c(C)c2c1	-11%	-26%	1	-9%	?
C#CCn1cc(Cl)cc(C(=O)Nc2ccccc2)c1=O	-1%	-10%	6	0%	3%
COc1cc(/C=N/NC(=O)C23CC4CC(CC(C4)C2)C3)cc(Br)c1O	3%	-30%	19	3%	22%
COCCCNC(=O)CCCCCNS(=O)(=O)c1ccc(Br)cc1	7%	-14%	36	-2%	-9%
O=C(Oc1ccccc1)N1CCC2(CCCN(c3ccccn3)C2)CC1	.	?	.	.	-1%
CN(Cc1ccccc1)C(=O)Cn1nnc(-c2ccccc2)c1COc1ccc2ccccc2c1	-23%	18µM*	-7	-10%	23µM*
CCOC(=O)c1ccc(NCCOC)c([N+](=O)[O-])c1	20%	-5%	4	8%	-8%
CCSc1ccc(C(=O)Nc2cccc(C)n2)cc1[N+](=O)[O-]	-1%	?	3	-9%	-12%
CCC(C)[C@H](NC(=O)C1CC(=O)N(c2ccc3c(c2)OCO3)C1)C(=O)NC1CCCCC1 (some centres not stated)	6%	-19%	16	12%	-15%
CC(C)OCCCn1c(=O)c2ccccc2n2c(-c3cc(Cl)ccc3O)nnc12	.	18µM*	.	.	?
Nc1ccn(C2OC(CO)C(O)C2O)c(=O)n1 (configuration not stated)	.	0.012µM*!	.	.	0.016µM*!
SMILES	HT1080NT lethal	TDP1 cell noCPT	IL1B secr inh	HT1080 IDH1KD tx	DT40 TDP1 CPT
Cc1ccc2c(Br)cc(Br)c(O)c2n1	.	8.4µM*	.	.	7.5µM*
O=C(NNC(=S)NC(=O)c1sc2ccccc2c1Cl)c1ccc(Cl)cc1	?	?	31	?	18µM*
NC1=NCCCC1	.	2.7µM*	.	.	3.8µM*
O=C(O)c1ccccc1C(=O)Nc1ccccc1	10%	-2%	-1	1%	2%
COc1ccc(Cn2c(=O)[nH]c3cc(C(=O)Nc4ccc(N5CCN(C)CC5)cc4)ccc32)cc1	-3%	?	-59*	-16%	?
COc1ccc(CCNC(=O)c2nn(C)c3c2CS(=O)(=O)c2ccccc2-3)cc1OC	6%	?	6	11%	-1%
COC(=O)[C@@H]1CCCN1Cc1ccc2c(c1)CN(Cc1ccc3c(c1)OCCO3)CCO2	.	-13%	.	.	16%[9.04 µM]
Cc1ccc(O)c(NC(=S)NC(=O)/C=C/c2ccccc2)c1	6%	-27%	-14	6%	24%
S=C(c1ccc(N2CCCC2)cc1)N1CCCCC1	-2%	18µM*	-19	-27%	16µM*
COc1cccc(CN2CCN(S(=O)(=O)c3ccc(Cl)s3)CC2)c1	-22%	-4%	-51*	-1%	3%
CSc1ccccc1OCc1cc(C(=O)N2CCCC2c2nonc2C)no1 (configuration not stated)	11%	21µM*	-29	-6%	23µM*
COc1ccc(S(=O)(=O)N(C)C)cc1NC(=O)c1ccc2c(c1)OCCO2	1%	-25%	-57*	-2%	-22%
Cc1ccc2nc(N(CCCN(C)C)C(=O)CS(=O)(=O)c3ccccc3)sc2c1	-8%	-8%	-21	-5%	-16%
CCCCN(Cc1ccccc1)S(=O)(=O)c1c(N)n(C)c(=O)n(C)c1=O	4%	0%	7	-1%	-4%
Cc1ccc(C)c(NC(=O)Cn2c(=O)n(Cc3ccco3)c(=O)c3ccc(C(=O)NC4CCCC4)cc32)c1	.	16µM*	.	.	?
c1csc(-c2csc3nc(CN4CCOCC4)nc(NCc4ccc5c(c4)OCO5)c23)c1	?	?	-26	-28%	23µM*
Cc1ccn2c(Nc3ccc(F)cc3)c(-c3ccccn3)nc2c1	.	13µM*	.	.	10µM*
CNC[C@@H]1OCc2ccccc2-c2c(n(C)c3ccccc23)C(=O)N([C@H](C)CO)C[C@H]1C	?	?	-7	-24%	?
O=C(CCNC(=O)c1ccc(Cl)cc1)Nc1cc(C(F)(F)F)ccc1N1CCOCC1	-15%	23µM*	-13	-6%	26µM*
Cc1ccc(F)c(S(=O)(=O)NC(=O)C2(C)CCN2C(=O)CCC2CCCC2)c1 (configuration not stated)	?	6%	0	18%	1%
Cc1ccc(OCC(=O)OCC(=O)NC2CCCCCC2)cc1C	-1%	-19%	-9	0%	-29%
CCOC(=O)[C@]12CCC=C1N(CCC1=CCCCC1)C(=O)[C@H](CC(=O)N1CCSCC1)C2	9%	?	28	11%	18µM*
Cc1cccc(C(=O)N[C@H](C(=O)Nc2nc(C)cs2)C(C)C)c1	4%	7.3µM*	10	10%	8.2µM*
